Assay results published in PubChem BioAssay (Tox21).
Records with an inconclusive call do not appear. The source made the active and inactive calls. Unless noted, calls follow the shape of the dose curve; as a rule, active = well fitted curve in the direction sought with a large enough effect in the repeat runs; inconclusive = weak or mixed curves; inactive = no such curve, though single readings can be large; an effect the other way counts as inactive or inconclusive.

Columns and labels:
[1] = qHTS assay for small molecules that induce genotoxicity in human embryonic kidney cells expressing luciferase-tagged ATAD5 (AID 651632); also: nearly all actives have a fitted effect of over 15% in size
How it was run: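 Genotoxicity read-out via ATAD5-luciferase: HEK293T cells, 16 hr compound incubation at 37C, Amplite detection.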

[2] = qHTS assay for small molecule agonists of the p53 signaling pathway - cell viability (AID 651633; calls by dose curve;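 also: p53RE-bla HCT reporter cells with a stable beta-lactamase p53 reporter; series mostly up to about 83 µM; nearly all actives have a fitted effect of over 30% in size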)
How it was run: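 p53RE-bla cells, seeded at 4,000 per well and rested 5 h at 37 C/5% CO2, received compounds in DMSO for 16 h at 37 C. CellTiter-Glo was then added, and luminescence was read after 30 min at room temperature to gauge cytotoxicity.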

[3] = qHTS assay for small molecules that induce genotoxicity in human embryonic kidney cells expressing luciferase-tagged ATAD5 - cell viability (AID 651634; calls by dose curve; also: nearly all actives have a fitted effect of over 25% in size)
How it was run: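 Live-cell protease activity (CellTiter-Fluor, fluorescence) indicates viability. HEK293T cells with luciferase-tagged ATAD5; 15.5 hr compound treatment at 37C.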

[4] = qHTS assay for small molecule disruptors of the mitochondrial membrane potential - cell viability (AID 720634; calls by dose curve;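 also: human HepG2 liver cancer cells; series mostly up to about 83 µM; nearly all actives have a fitted effect of over 20% in size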)
How it was run: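 Human hepatoma HepG2 cells were treated for 1 hr with test chemicals, then given m-MPI dye and CellTiter-Glo. Cell viability reflects luminescence proportional to cellular ATP.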

[5] = qHTS assay to test for compound auto fluorescence at 590 nm (red) in HepG2 cells (AID 720674)
How it was run: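 Compound auto-fluorescence is scored relative to Rose Bengal sodium, measured at 540/590 nm in live HepG2 cultures after 1 hr compound contact (37 C, 5% CO2).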

[6] = qHTS assay to test for compound auto fluorescence at 535 nm (green) in HepG2 cells (AID 720675)
[7] = qHTS assay to test for compound auto fluorescence at 460 nm (blue) in HEK293 cells (AID 720678)
How it was run: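 After cell attachment (4-5 hr, 37C), compounds were pinned onto HEK293 monolayers in 10% dialyzed FBS medium. The blue channel (405/460 nm) was read following overnight culture. Equivalency was calculated against triamterene.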

[8] = qHTS assay to test for compound auto fluorescence at 590 nm (red) in HEK293 cells (AID 720679)
How it was run: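 Plates of HEK293 cells (10% dialyzed FBS) are treated with 23 nL compound or DMSO vehicle after a 4-5 hr attachment period, incubated overnight at 37C, and read for red fluorescence at 540/590nm.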

[9] = qHTS assay for small molecule disruptors of the mitochondrial membrane potential (AID 720635)
How it was run: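 HepG2 cells (2,000/well) attached overnight at 37C, then took compound for 1 hr at 37C, 5% CO2. Mito-MPS dye was added for 30 min; fluorescence was read at 490/535 nm (monomers) and 540/590 nm (aggregates).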

Measured: Potency

OC1OCCOC1O (configuration not stated)
not listed: [9]
inactive: all other assays above

COC(=O)c1ccccc1C(=O)O
not listed: [5]
inactive: all other assays above

OC[C@@H](O)C(O)[C@@H](O)CO (some centres not stated)
not listed: [8] | [9]
inactive: all other assays above

CCCC(=O)OCCC(C)CCC=C(C)C (configuration not stated)
not listed: [7]
inactive: all other assays above

OCC1CCC(CO)CC1 (configuration not stated)
not listed: [5]
inactive: all other assays above

CO[Si](CCCn1c(=O)n(CCC[Si](OC)(OC)OC)c(=O)n(CCC[Si](OC)(OC)OC)c1=O)(OC)OC
inactive: all assays above

C=CCCCCCCCCC(=O)OCCCC
inactive: all assays above
